Measurements taken from PubChem BioAssay.

Assay: blockers of RIG-like receptor reporter activation – cell-based, Sendai virus stimulus, luciferase, 10K MLSCN set, TLR/RLR signaling modifier project, primary screen (AID 602276);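 further: firefly luciferase from ISG56 promoter only with Renilla not read in this screen; 0% = Sendai virus plus DMSO and 100% = medium plus DMSO without virus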
Conditions: HEK293 RL24 IRF3 luciferase reporter, at 10 µM, stronger effect = higher value;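 active means inhibition at or above 50% at 10 µM; inactive means inhibition below 50%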

inhibition, inactive:
Cc1cc(C)c(C#N)c(SCC(=O)Nc2ccc(S(=O)(=O)Nc3onc(C)c3C)cc2)n1 9.61%, CC(C)c1ccc(C(O)c2cnc(C(C)C)n2C)cc1 (stereo not given) -10.5%, CN1CCN(S(=O)(=O)c2ccc(NC(=O)c3ccc(F)cc3)cc2)CC1 0.12%, O=c1c2[nH]c3cccc(Cl)c3c2ncn1CCN1CCCCC1 16.5%, COc1ccc(OC)c(C(=O)CSc2nc3ncccc3[nH]2)c1 -7.2%, O=C(CC(CC(=O)c1ccccc1)C(=O)O)c1ccccc1 -0.637%, CCOc1ccc2nc(Nc3nc4c(c(=O)[nH]3)CCC4)nc(C)c2c1 -19.8%, CCOC(=O)Cn1c(S(=O)(=O)Cc2ccccc2)nc2ccccc21 9.42%, CC(C)NC(=O)Nc1cccs1 11.4%, CC(C)COC(=O)C1[C@H]2C(=O)N(Cc3cccs3)C[C@]23C=C[C@H]1O3 (stereo not given in full) 9.95%, CN(C)S(=O)(=O)c1ccc(S(=O)(=O)N(Cc2ccco2)Cc2ccccc2Cl)cc1 4.31%, COc1cccc(N(C(=O)c2ccco2)C(C(=O)NC2CCCC2)c2ccc(N(C)C)cc2)c1 (stereo not given) 6.61%, CCOc1ccc(Cn2nnc(C(=O)Nc3ccc(OC)cc3OC)c2N)cc1 -5.26%, CC(NC(=O)c1ccc2c(c1)OCO2)C(c1cccs1)N1CCOCC1 (stereo not given) 12.6%, Cn1c(=N)c(S(=O)(=O)c2ccccc2)cc2c(=O)n3ccccc3nc21 -14.3%
